Many of the other results were omitted from the sample, so hits are more common in it than they were.
G9a block – blocks human histone lysine methyltransferase G9a; Q96KQ7; G9a H3K9 monomethylation, AlphaScreen, 2 h; Potency, µM (titrated, usually from 102 µM), inactives show at the top dose activity, negative = inhibition, usual class: inhibitors; 8.8% of 350,000 active; note: % is set by controls: 0 for no effect and ±100 for the full control effect; nearly all actives have a fitted effect of over 75% in size
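Step 1: enzyme (final 20 nM) with compound, 15 min RT. Step 2: substrate peptide 500 nM and SAM 20 uM, 2 h RT. Step 3: anti-H3K9me1 antibody and AlphaScreen beads, 10 min, then plate read.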
Glioma ERSR ind – induces the endoplasmic reticulum stress response in human glioma cells; U87-MG GRP78 promoter luciferase reporter, 16 h; Potency, µM, without a hit: at the highest dose activation, hits mostly activators; 0.02% of 420,000 active; AID 602332; note: series mostly up to about 76 µM; % of control where 0% means no effect; nearly all actives have a fitted effect of over 35% in size
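Stably transfected U87-MG human glioma cells carrying a GRP78-based luminescent sensor were seeded at 1000 cells/well, pin-dosed with compounds and incubated 16 h. Luciferase reagent was then added, and end-point luminescence was read after 10 min at room temperature.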
VDR inhibitor – blocks the human vitamin D receptor | P11473 | VDR-SRC2-3 peptide fluorescence polarization, 2 h | Potency, µM, for inactives: max response, negative = inhibition, hits mostly inhibitors | 0.93% of 400,000 active | AID 504847; note: % is set by controls: 0 for no effect and ±100 for the full control effect
Target sequence (P11473 whole entry, looked up): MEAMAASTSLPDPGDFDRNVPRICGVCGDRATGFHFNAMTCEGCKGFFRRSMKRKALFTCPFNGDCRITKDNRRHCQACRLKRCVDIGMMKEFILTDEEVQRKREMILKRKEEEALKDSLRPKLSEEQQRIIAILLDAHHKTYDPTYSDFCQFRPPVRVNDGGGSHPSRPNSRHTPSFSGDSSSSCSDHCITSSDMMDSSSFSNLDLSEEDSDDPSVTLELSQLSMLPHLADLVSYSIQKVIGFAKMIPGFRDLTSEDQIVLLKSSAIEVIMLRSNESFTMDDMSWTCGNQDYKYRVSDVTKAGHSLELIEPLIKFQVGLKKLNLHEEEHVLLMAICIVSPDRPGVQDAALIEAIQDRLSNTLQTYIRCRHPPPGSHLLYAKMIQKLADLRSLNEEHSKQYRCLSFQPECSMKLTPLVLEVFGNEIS
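After 23 nl compound addition and a short centrifugation, plates sat for 2 hours at ambient temperature; polarization of fluorescence then indicated loss of VDR binding to peptide SRC2-3.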
Sfp PPTase inh – inhibitors of Bacillus subtilis Sfp phosphopantetheinyl transferase | Q9F4F7 | Biochemical Sfp PPTase activity, qHTS | Potency, µM, inactives show largest response in the series, negative = inhibition, hits mostly inhibitors | 3.5% of 310,000 active;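 note: the enzyme is Sfp with the accession as filed and its product quenches rhodamine fluorescence; 0% = enzyme reaction without inhibitor and -100% = no enzyme wells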
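Buffer: 50 mM Hepes-Na pH 7.6, 10 mM MgCl2, 0.01% Nonidet P-40, 0.01% BSA. Enzyme 15 nM, pre-exposed to compound 15 min; substrates then added and fluorescence change tracked over 30 min.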
12-LOX inh – blocks human arachidonate 12S-lipoxygenase. P18054. purified 12hLO, xylenol orange hydroperoxide absorbance. Potency, µM (highest dose often 108 µM), without a hit: top-dose activity change, negative = inhibition, most hits filed as inhibitors. 1.1% of 580,000 active. AID 1671190; note: % is set by controls: 0 for no effect and ±100 for the full control effect
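Hydroperoxide product was detected by ferrous iron/xylenol orange as the 573 to 405 nm absorbance ratio. Arachidonic acid at 40 uM (final) was turned over for 30 min at room temperature by 150 nM human 12hLO, pH 7.0 Hepes buffer, after 15 min compound preincubation.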
An asterisk follows results filed as active; ! = not active in a repeat; [ ] = remark or other dose. Calls come from the whole dose curve; as a rule, active = well fitted curve in the direction sought with a large enough effect; inconclusive = small, poorly fitted or top-dose-only effect, or another doubt; inactive = no such curve, though single readings can be large; an effect the other way counts as inactive or inconclusive. Potency is the fitted concentration of half-maximal effect.

`COc1ccccc1NC(=S)NC(=O)/C=C/c1cccs1` gave G9a block 44.7µM*, Glioma ERSR ind -4.4%, VDR inhibitor -4.1%, Sfp PPTase inh 2.9% and 12-LOX inh 35.5µM*.
For O=C(Cc1ccsc1)N1CCc2c([nH]c3ccccc23)C1c1ccccn1 (configuration not stated) the results were G9a block 50.1µM*, Glioma ERSR ind 1.4%, VDR inhibitor -17.0%, Sfp PPTase inh -15.3% and 12-LOX inh -23.5%.
For Cc1cccc(NC(=O)CN2CCSc3ccccc32)c1 the results were G9a block 44.7µM*, Glioma ERSR ind -2.6%, VDR inhibitor -10.3%, Sfp PPTase inh 0.7% and 12-LOX inh -1.7%.
Screening CC1(C)CC2(CC(c3ccccc3F)c3cc(Cl)c(O)cc3O2)NC(=S)N1 (configuration not stated) returned G9a block inconclusive, Glioma ERSR ind -0.1%, VDR inhibitor 2.9%, Sfp PPTase inh 4.9% and 12-LOX inh 31.6µM*.
For CC(/C=C/c1ccccc1)=N/NC(=O)c1cc([N+](=O)[O-])cc([N+](=O)[O-])c1 the results were G9a block 19.2%[59 µM], Glioma ERSR ind -3.9%, VDR inhibitor -16.8%, Sfp PPTase inh inconclusive and 12-LOX inh 1.6%.
Cc1ccc(NC(=O)Nc2c[nH]c(=O)[nH]c2=O)cc1C was read as 12-LOX inh -33.6%.
`NC(=S)n1[nH]c(-c2ccc([N+](=O)[O-])cc2)c(N=Nc2ccc(O)cc2)c1=O` gave G9a block 56.2µM*, Glioma ERSR ind -4.4%, VDR inhibitor 2.2%, Sfp PPTase inh -27.7% and 12-LOX inh inconclusive.
Cc1ccc(C(=O)CNc2cccc([N+](=O)[O-])c2)cc1 was read as G9a block inconclusive, Glioma ERSR ind 2.4%, VDR inhibitor -11.3%, Sfp PPTase inh 5.4% and 12-LOX inh inconclusive.
CCOc1cc(-c2nc3ccc(-c4ccc(OC)c(OC)c4OC)cc3o2)ccc1OC was read as 12-LOX inh 9.4%.
Screening Cn1c(=O)c2c(ncn2CCC(=O)Nc2ccc(F)c(Cl)c2)n(C)c1=O returned 12-LOX inh -0.2%.
Screening C=CCN1CCc2c(cc(O)c(O)c2Cl)C(c2ccccc2)C1 (configuration not stated) returned G9a block 7.08µM*!, Glioma ERSR ind -2.3%, VDR inhibitor 4.7%, Sfp PPTase inh inconclusive and 12-LOX inh inconclusive.
For Cc1ccsc1/C=N/N1CCN(c2ccccn2)CC1 the results were G9a block 50.1µM*, Glioma ERSR ind -2.2%, VDR inhibitor 3.7%, Sfp PPTase inh 14.5% and 12-LOX inh 2.5%.
Cc1cc(C)c[n+](-c2[nH]c(=O)sc2/C=N/NC([S-])=Nc2ccccc2)c1 was read as G9a block 35.5µM*, Glioma ERSR ind 1.5%, VDR inhibitor inconclusive, Sfp PPTase inh -28.9% and 12-LOX inh -24.3%.
CSc1nc(-c2ccco2)nn1C(=O)c1ccc(C)cc1 was read as G9a block 44.7µM*, Glioma ERSR ind -1.7%, VDR inhibitor -22.0%, Sfp PPTase inh inconclusive and 12-LOX inh 64.5%.
For CCn1c(C)nc2cc(C(=O)NNC(=S)NC(=O)c3ccccc3)ccc21 the results were G9a block 17.8µM*, Glioma ERSR ind 0.5%, VDR inhibitor -5.5%, Sfp PPTase inh 18.2% and 12-LOX inh inconclusive.
For Cc1cc(OCC(=O)N2CCCC2)cc(C)c1Cl the results were G9a block 1.26µM*, Glioma ERSR ind 0.0%, VDR inhibitor 10.5%, Sfp PPTase inh 0.5% and 12-LOX inh -10.6%.
For O=C(CCCN1C(=O)/C(=C/c2ccccc2Cl)SC1=S)NCCCN1CCOCC1 the results were G9a block inconclusive, Glioma ERSR ind -13.0%, VDR inhibitor -3.6%, Sfp PPTase inh -5.7% and 12-LOX inh -4.3%.
Screening N#CCCn1c(SCC(=O)Nc2ccc(N3CCCCC3)cc2)nc2ccccc21 returned 12-LOX inh 6.6%.
